Results taken from PubChem BioAssay AID2551 (National Center for Advancing Translational Sciences (NCATS), 2010).
Screen size: about 310,000 compounds; about 17,000 (5.5%) were called active. Not shown: some 11% with an inconclusive outcome. The call rests on the fitted dose curve; in most records, active means well fitted inhibition curve with a large enough effect; inconclusive means small, poorly fitted or top-dose-only effect, or effect the other way; inactive means no such curve, though single readings can be large or run the other way. The entries come from a sample that favours actives as a whole.

What follows are compounds tested against Nuclear receptor ROR-gamma (Mus musculus) (UniProt P51450) (assay: qHTS for inhibitors of ROR gamma transcriptional activity). Conditions: Drosophila S2 Gal4-RORgamma UAS-luciferase reporter, 20 h; series mostly up to 53.6 µM; activity change, negative = inhibition: at the top concentration.
How it was run: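 Drosophila Schneider cells stably carrying a metallothionein-driven Gal4 DBD–ROR gamma fusion and a UAS-Photinus luciferase reporter were exposed to compound for 1 hr, then induced with copper sulfate (700 uM final) for 20 hr at ambient temperature before luminescence reading.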
Further: nearly all actives have a fitted effect of over 60% in size.
On the % scale 0 is the no-effect control and ±100 the full control effect; potency means the concentration at half of the fitted maximal effect.

Sequence of Nuclear receptor ROR-gamma (Mus musculus) (P51450 whole entry, looked up, the tested form may be a part): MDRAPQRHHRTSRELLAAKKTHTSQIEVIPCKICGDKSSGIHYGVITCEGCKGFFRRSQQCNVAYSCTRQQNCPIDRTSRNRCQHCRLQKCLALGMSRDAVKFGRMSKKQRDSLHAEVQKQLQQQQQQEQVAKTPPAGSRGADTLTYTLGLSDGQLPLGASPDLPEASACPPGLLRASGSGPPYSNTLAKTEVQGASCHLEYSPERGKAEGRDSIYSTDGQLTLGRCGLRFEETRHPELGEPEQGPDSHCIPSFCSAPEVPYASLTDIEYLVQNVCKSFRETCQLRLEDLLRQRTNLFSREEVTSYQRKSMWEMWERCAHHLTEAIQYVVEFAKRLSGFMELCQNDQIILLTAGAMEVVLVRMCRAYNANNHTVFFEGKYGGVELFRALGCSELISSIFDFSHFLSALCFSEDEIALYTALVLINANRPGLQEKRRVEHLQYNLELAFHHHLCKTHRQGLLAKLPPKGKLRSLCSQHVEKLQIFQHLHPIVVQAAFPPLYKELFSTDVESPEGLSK

Activity change, negative = inhibition, inactive:
COC(=O)CNC(=O)c1ccc(OC2CCN(C(=O)C3CC3)CC2)cc1 9.4%
Cc1ccc(C)c(N2CCN(C(=O)CCCCn3c(=O)[nH]c4ccccc4c3=O)CC2)c1 4.13%
CN(C)c1cccc(C(=O)N2CCC(n3nccc3NC(=O)C3CCOC3)CC2)c1 (centres undefined) -3.44%
COc1ccc(NC(=O)C2C3CCC(O3)C2C(=O)O)cc1OC (centres undefined) -29.4%
Cc1n[nH]c(=O)c2c1nnn2Cc1ccc(F)cc1 1.18%
CCOc1cc(/C=N/Nc2cc(C)nc3ccc(C)cc23)ccc1O -24.7%
O=C(Nc1ccccc1-c1ccccc1)c1ccccc1[N+](=O)[O-] 10.8%
Cc1ccccc1OCC(=O)Nc1ccc(S(=O)(=O)N2CCOCC2)cc1 -1.13%
CN(C)c1nc(Nc2ccc(Cl)c(Cl)c2)nc(N(C)C)n1 22%
Cc1cc(=O)n2nc(N3CCCC(C(=O)NCc4cccc(Cl)c4)C3)sc2n1 (centres undefined) -0.13%
Cc1nn(-c2ccccc2)c2c1c(C)c(CCC(=O)NCC1CCCO1)c(=O)n2C (centres undefined) -11.4%
CCCCSCCCNC(=O)C1CCC(CNS(=O)(=O)c2ccc(NC(C)=O)cc2)CC1 (centres undefined) 36.7%
CC(=O)N1CC(=O)N(CC(=O)Nc2ccc(Br)cc2)C1=S -36.4%
Cc1cccc(OCC(=O)Nc2ccc(NC(=O)c3ccco3)c(C)c2)c1 -0.762%
CC(=O)Nc1ccc(NC(=O)CN2C(=O)COc3ccc(S(=O)(=O)N4CCCCC4)cc32)cc1 -1.03%
CCOC(=O)N1CCC(N2Cc3cccc(C(=O)Nc4c(C)cccc4CC)c3C2=O)CC1 -1.98%
CCc1nnc(NC(=O)CCC(=O)N2CCN(c3cc(C)ccc3C)CC2)s1 0%
Cc1cccc2c1cnn2C(=O)CCC(=O)NC1CCCCC1 11.6%
Cc1cc(/C=C2\SC(=O)N(C)C2=O)c(C)n1-c1cccc(C(=O)O)c1 20.7%
CCc1ccc(NC(=O)CN2CCC(C(=O)c3ccc(OC)cc3)CC2)cc1 -0.195%
CCC(=O)Nc1ccc(S(=O)(=O)Nc2c(NC)c3ccccc3oc2=O)cc1 -2.82%
Cc1cnc(NC(=O)CSc2nnc(C)s2)s1 0%
COc1ccc(Cc2nnc(NC(=O)c3ccc(OC)cc3OC)s2)cc1 19.7%
O=S(=O)(Cc1nnnn1-c1ccc(Br)cc1)c1ccc(F)cc1 34.9%
COc1ccc(-c2cc(C(=O)N3CCN(c4ccc(F)cc4)CC3)no2)cc1 4.47%
O=C(O)c1c(NC(=O)N2CCCC2)sc2c1CCCC2 -22.4%
Cc1nc(=O)c(-c2ccccc2)c(C)n1-c1ccc(Br)cc1 2.1%
Cc1ccc(Sc2cc(C(=O)c3ccccc3C(=O)O)ccc2[N+](=O)[O-])cc1 13%
COc1cccc(N2CC(C(=O)Nc3c(C)cccc3C)CC2=O)c1 (centres undefined) -10.1%
COc1ccc(C(=O)Nc2ccc(N3CCC(C)CC3)cc2)cc1Br 4.83%
COc1ccc(COC(=O)c2ccc(Cl)c(S(=O)(=O)N3CCOCC3)c2)cc1F -12.6%
CCc1ccc(CN(C)C(=O)C2CCC(=O)N(Cc3cccc(OC)c3)C2)nc1 (centres undefined) -27.6%
O=[N+]([O-])c1cc(Cl)cc(/C=N/NC(=S)Nc2cc(S(=O)(=O)N3CCOCC3)ccc2Cl)c1O -35%
COc1ccc(-n2c(=O)[nH]c3cc(C(=O)NCCc4ccc(OC)c(OC)c4)ccc3c2=O)c(OC)c1 27.9%
CC(=O)c1ccc(N2CCN(CC(O)c3ccccc3)CC2)cc1 (centres undefined) -14.4%
CCOC(=O)CC1COCCN1C(=O)c1cc(COc2ccc(F)c(F)c2)on1 (centres undefined) 39.5%
CCOC(=O)N1CCN(C(=S)Nc2ccc(C)cc2C)CC1 -1.33%
COc1ccc(C(=O)Cc2cnn(-c3ccccc3)c2)c(O)c1 27.6%
O=c1cc(N2CCCCC2)c(-c2ccccc2)nn1Cc1cccc(F)c1 -0.464%
Cc1ccc(S(=O)(=O)N(CC(O)CN2C(=O)NC(C)(C)C2=O)c2cccc([N+](=O)[O-])c2)cc1 (centres undefined) 0.382%
CCN1C(=O)c2cccc3c(S(=O)(=O)Nc4ccccc4O)ccc1c23 -39.5%
COc1ccc(NC(=O)CN2C(=O)CSc3ccc(S(=O)(=O)N4CCC(C)CC4)cc32)cc1 -3.43%
Fc1ccc(/C=N/Nc2nc(-c3cccnc3)nc3ccccc23)cc1 -43.6%
Cc1ccc(-n2ncc(C(=O)NC3CC3)c2C2CCN(C(=O)OC(C)(C)C)CC2)c(C)c1 0.982%
Cc1cc(S(=O)(=O)Nc2ccc(C(=O)NCC(c3ccco3)N3CCCC3)cc2)ccc1F (centres undefined) -3.88%
Cc1ccc(CN(CC(=O)NC2CCCCC2)C(=O)c2csnn2)cc1 -2.84%
Cc1noc(C)c1C(=O)NCCc1ccc(S(N)(=O)=O)cc1 6.01%
COc1ccc(CNC(=O)c2ccc3oc(C(C)C)nc3c2)cc1 24.2%
CCc1ccccc1N(CC(=O)NCC1CCCO1)C(=O)CCC(=O)Nc1nccs1 (centres undefined) -8.86%
CN(c1ccccc1)S(=O)(=O)c1cccc(NC(=O)Cc2c(F)cccc2Cl)c1 1.9%
Cc1ccccc1N/C(SCc1ccc(Cl)cc1)=C(/C#N)C(N)=O 33.9%
O=C(Cc1cccs1)Nc1ccc([N+](=O)[O-])cc1 -3.22%
Cc1ccc(C(=O)NCCN2CCOCC2)cc1C -24.5%
O=C(Nc1nc2ccc([N+](=O)[O-])cc2s1)c1ccncc1 13%
Cc1ccc(Nc2nnc(SCc3ccccc3)s2)cc1 10.7%
O=C(Nc1cccc(C(F)(F)F)c1)c1cnccn1 27.2%
COc1ccc(-c2csc(NC(=O)c3ccc(N4C(=O)CCC4=O)cc3)n2)cc1OC -0.539%
Cc1cc(/C=N/n2cnnc2)c(C)n1-c1cccc(C(=O)O)c1 -25.7%
Cc1ccc(Oc2ccc3c(c2)C(=O)N(c2cccc4cccnc24)C3=O)cc1 -9.24%
CSc1cccc(NC(=O)CSc2ccccc2)c1 25.1%
CCCSc1nc2sc3c(c2c(=O)n1-c1ccc(OC)cc1)CCN(C)C3 -3.28%
CN1CCN(C(=O)C(=O)c2cn(CC(=O)N3CCCC3)c3ccccc23)CC1 0.0969%
O=C(c1ccccc1)N1CCC(CC2CC(c3ccc(Cl)cc3)=NO2)(C(=O)NCC2CCCCC2)CC1 (centres undefined) 40.6%
COc1ccc(CNC(=O)c2c[nH]c3c(OC)cc(OC)cc3c2=O)cc1 8.69%
Cc1ccc(C(=O)Oc2ccc(C(=S)N3CCOCC3)cc2)cc1 29.2%
c1ccc2c(c1)OCC(c1nn3cnnc3s1)O2 (centres undefined) 16.7%
Cc1c(C(=O)NC(C)C2CC3CCC2C3)cccc1[N+](=O)[O-] (centres undefined) -0.665%
CC(=O)c1cc(CN2CCC(n3nccc3NC(=O)c3ccccc3Cl)CC2)cs1 -1.16%
COc1ccc(NC(=O)CC(NC(C)c2ccccc2)C(=O)O)cc1 (centres undefined) -12.4%
Cc1nn(CC(=O)Nc2nc3ccccc3s2)c(C)c1[N+](=O)[O-] 5.91%
COc1ccc(C(=O)C[n+]2ccc(C)cc2)cc1 0.679%
CC1=C(C(=O)OC2CCCCC2)C(c2ccccc2F)NC(=O)N1 (centres undefined) 12.3%
CC(=O)N1c2ccc(S(=O)(=O)N3CCC(C(=O)NC4CCCC(C)C4C)CC3)cc2CC1C (centres undefined) -1.35%
O=C(NC12CC3CC(CC(C3)C1)C2)N1CCCC(CO)C1 (centres undefined) -6.71%
CC(NC(=O)COc1ccc(-c2ccccc2)cc1)C1CCCO1 (centres undefined) -0.806%
O=C(CN(C(=O)CCC(=O)Nc1nccs1)c1ccc(F)cc1)NCc1ccc2c(c1)OCO2 32.5%
COc1ccc(NC(=O)CSc2ccc(-c3ccco3)nn2)c(OC)c1 13%
Cc1cc(=O)oc2cc(OC(C)C(=O)NCCc3ccc(S(N)(=O)=O)cc3)ccc12 (centres undefined) -1.79%
O=c1[nH]n(-c2cccc(Cl)c2)c2ncccc12 13.5%
Cn1c(C(=O)NCCc2ccsc2)cc2c(=O)n(C)c3ccccc3c21 27%
c1cncc(-c2nc(N3CCNCC3)c3ccccc3n2)c1 14.8%
O=C1/C(=C/c2ccc3c(c2)OCO3)Oc2cc(OCC(=O)N3CC(O)C[C@H]3C(=O)O)ccc21 (some centres undefined) -19.9%
CC(C)(C)c1ccc(SCCc2ccncc2)cc1 -15.8%
CCCc1cc(=O)[nH]c(SCC(=O)Nc2sc3c(c2C#N)CCCC3)n1 33.4%
O=C(NCc1ccco1)/C(=C/c1cccc([N+](=O)[O-])c1)NC(=O)c1ccco1 -3.55%
Cc1nc2ccccc2c(=O)n1Cc1ccc([N+](=O)[O-])cc1 -3.36%
Oc1ccc(-n2nnnc2SCc2c(F)cccc2Cl)cc1 -29.8%

Potency, active:
CCn1c(-c2ccoc2C)n[nH]c1=S 11.2 µM
CC(NC(=S)NNS(=O)(=O)c1ccc(C(C)(C)C)cc1)c1ccccc1 (centres undefined) 8.91 µM
S=c1[nH]nc(-c2ccco2)n1/N=C/c1ccc(Br)s1 11.2 µM
Cc1ccc(S(=O)(=O)NNC(=S)NC(C)(C)C)cc1 8.91 µM
CCC(C)NC(=O)c1c(N)n(/N=C/c2cccs2)c2nc3ccccc3nc12 (centres undefined) 10 µM
CCOC(=O)c1cnc(Nc2nc3ccccc3o2)nc1CSC(=S)N1CCCCC1 0.447 µM
Cc1cc(C)n(-c2nc(SCC(=O)N3CCCC3)c3c4c(sc3n2)CCCC4)n1 6.31 µM
c1ccc(CN2CCC(N=C3NN=C(c4ccc5c(c4)OCCO5)CS3)CC2)cc1 10 µM
Cc1ccc(/C=N\n2c(-c3ccccc3)n[nH]c2=S)s1 3.98 µM
Cc1cc(SCC(=O)NCCN2C(=O)CSC2=O)nc2ccccc12 11.2 µM
COc1ccc(-n2nnnc2-c2nc3ccccc3s2)cc1 12.6 µM
O=c1c2ccccc2ncn1/N=C/c1ccccc1 10 µM
COc1ccc(Cc2nnc(N/N=C/c3ccccc3O)[nH]c2=O)cc1OC 3.98 µM
S=c1[nH]c(-c2cccs2)cn1-c1ccccc1 5.01 µM
O=C(NC(=S)N1CCCCC1c1cccnc1)c1ccccc1 (centres undefined) 0.794 µM
COc1ccccc1-c1nnc(NC(=O)c2cccc(N3C(=O)CCC3=O)c2)o1 11.2 µM
O=c1cc(-c2ccc(O)c(O)c2)oc2cccc(O)c12 14.1 µM
